AMA1-RON2 inh – disrupts binding of P. falciparum AMA1 to RON2; Potency, µM (doses to about 58.2 µM), without a hit: at the top dose activity change, negative = inhibition, hits mostly inhibitors; AlphaScreen AMA1-biotinylated RON2 peptide binding; 360,000 tested, 0.2% active;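 also: 0% = vehicle wells and -100% = peptide control; nearly all actives have a fitted effect of over 45% in size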
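AMA1 (3D7) with his tag at 25 nM final met compounds first, then biotinylated RON2 peptide at 25 nM; detection used donor plus acceptor beads, 10 µg/mL apiece, read by AlphaScreen after 30 min at room temperature.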
Pf growth 96h – P. falciparum growth inhibition at 96 hour, primary screen for plastid delayed-death inhibitors; P. falciparum luciferase reporter growth, 96 h; Potency, µM (highest dose often 28.7 µM), for inactives: top-dose activity change, negative = inhibition, hits mostly inhibitors; 320,000 tested, 6.9% active; AID 504834; also: % is scaled to controls: 0 for no effect and ±100 for the full control effect
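Two-generation exposure (96 h) targets delayed-death phenotype. Reporter parasites carrying integrated firefly luciferase, in red cells at 2% hematocrit and 0.05% parasitemia final, kept at 37 C, 5% CO2; luminescence loss indicates inhibition.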
Pf growth 48h – inhibits P. falciparum growth in the first generation, 48 h; Potency, µM (series often up to 28.7 µM), for inactives: top-dose activity change, negative = inhibition, hits mostly inhibitors; P. falciparum luciferase growth in erythrocytes, 48 h; 310,000 tested, 5.9% active; also: % is scaled to controls: 0 for no effect and ±100 for the full control effect
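First compound was added to culture medium, then infected red cells at 0.1% parasitemia and 2% hematocrit (final). After incubation at 37 C under 5% CO2, luciferase detection reagent was dispensed and light output recorded.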
HCV inhibitor – HCV inhibition | 340,000 tested, 3.4% active | Huh7.5.1 HCVcc-Cre infection, luciferase reporter, 44 h | Potency, µM (doses to about 41.8 µM), for the others: at the highest dose activity change, negative = inhibition, actives largely listed as inhibitors; also: % is scaled to controls: 0 for no effect and ±100 for the full control effect
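Whole-lifecycle infectious HCVcc-Cre system; cells 1,000/well, compound then virus (~0.5 moi) added 4 h after plating, 44 h culture. Luciferase read 15 sec following 15 min substrate incubation, room temp.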
NS1 inh – influenza NS1 inhibition. Potency, µM (series often up to 46.1 µM), for inactives: top-dose activity, positive = more growth. 270,000 tested, 0.4% active; calls by dose curve; also: actives are rising curves; nearly all actives have a fitted effect of over 50% in size
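Recovery from NS1-induced slow growth read by OD600 in budding yeast switched to galactose assay medium (pH 6.0, -URA) at 1:100 dilution. Compound 23 nl per well; the matching strain lacking NS1 serves as control.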
SARS PLP yeast – blocks SARS-CoV papain-like protease in a yeast assay; 330,000 tested, 0.19% active; Potency, µM (top dose mostly 32.9 µM), inactives show at the highest dose activity, positive = growth rescue, most hits filed as activators; S. cerevisiae expressing SARS-CoV PLpro, growth rescue; calls by dose curve; also: 0% is about no effect; nearly all actives have a fitted effect of over 55% in size
* hit, by the source's call; ! = a repeat was not active; [ ] = dose if it differs, or a comment. Hits are enriched below; roughly 12% of the tested compounds scored in any of these assays. Unless noted, calls follow the shape of the dose curve; as a rule, active = well fitted curve in the direction sought with a large enough effect; inconclusive = small, poorly fitted or top-dose-only effect, or another doubt; inactive = no such curve, though single readings can be large; an effect the other way counts as inactive or inconclusive. Potency is read from the fitted curve at half-maximal effect.

Screening CCC(C(=O)NCCc1ccccc1OC)n1nc(C)c2c(C)n(-c3ccccc3)nc2c1=O (configuration not stated) returned AMA1-RON2 inh -3.1%, Pf growth 96h 11.7µM*, Pf growth 48h -17.0%, HCV inhibitor inconclusive, NS1 inh 9.4% and SARS PLP yeast 2.3%.
For Cc1ccc(S(=O)(=O)N2CCC(=O)N(C(COCc3cccc(Cl)c3)Cc3ccccc3)CC2)cc1 (configuration not stated) the results were AMA1-RON2 inh -16.7%, Pf growth 96h 10.4µM*, Pf growth 48h 8.28µM*, HCV inhibitor inconclusive, NS1 inh 21.2% and SARS PLP yeast 0.6%.
`O=C(COC(=O)Cc1c(Cl)cccc1Cl)Nc1ccc(OC(F)(F)F)cc1` gave AMA1-RON2 inh -0.4%, Pf growth 96h 4.4%, Pf growth 48h 4.3%, HCV inhibitor inconclusive, NS1 inh -6.2% and SARS PLP yeast 6.2%.
For CC(=O)c1cccc(NC(=O)c2ccccc2N(C)S(=O)(=O)c2ccc(C)cc2)c1 the results were AMA1-RON2 inh 4.2%, Pf growth 96h 13.1µM*, Pf growth 48h inconclusive, HCV inhibitor 22.1%, NS1 inh -0.1% and SARS PLP yeast 0.7%.
`O=C(Nc1cccc(Cl)c1)Nc1cc(S(=O)(=O)N2CCCCC2)ccc1Cl` gave AMA1-RON2 inh -9.7%, Pf growth 96h 2.94µM*, Pf growth 48h inconclusive, HCV inhibitor 11.2µM*, NS1 inh 21.6% and SARS PLP yeast -10.9%.
COc1ccc(/C=N/NC(=O)c2cc(OC)c(OC)c(OC)c2)cc1CN1CCc2cc(OC)c(OC)cc2C1C (configuration not stated) was read as AMA1-RON2 inh -12.2%, Pf growth 96h inconclusive, Pf growth 48h inconclusive, HCV inhibitor 2µM* and SARS PLP yeast -2.2%.
COc1ccc(C2CC(c3ccccc3)=NN2C(=O)CCC(=O)O)cc1 (configuration not stated) was read as AMA1-RON2 inh -29.3%, Pf growth 96h -16.6%, Pf growth 48h -10.3%, HCV inhibitor 13.6%, NS1 inh 10.9% and SARS PLP yeast 0.1%.
`Fc1ccc(C(c2ccc(F)cc2)N2CCN(C/C=C/c3ccccc3)CC2)cc1` gave AMA1-RON2 inh inconclusive, Pf growth 96h inconclusive, Pf growth 48h 13.1µM*, HCV inhibitor 1.58µM*!, NS1 inh -0.7% and SARS PLP yeast -44.3%.
For Fc1ccc2[nH]c3c(NCc4ccccc4)ncnc3c2c1 the results were AMA1-RON2 inh -4.7%, Pf growth 96h 3.7µM*, Pf growth 48h 5.86µM*, HCV inhibitor 7.94µM*, NS1 inh -12.8% and SARS PLP yeast -9.1%.
For Cc1c(Br)c([N+](=O)[O-])nn1CC(=O)N1CCN(C23CC4CC(CC(C4)C2)C3)CC1 the results were AMA1-RON2 inh 16.4%, Pf growth 96h 37.0%, Pf growth 48h inconclusive, HCV inhibitor -10.2%, NS1 inh 5.8% and SARS PLP yeast -9.1%.
CC(=O)c1ccc(NC(=O)CN2CCN(CC(=O)Nc3ccc(C(C)=O)cc3)CC2)cc1 was read as AMA1-RON2 inh 16.5%, Pf growth 96h 10.8%, Pf growth 48h -0.1%, HCV inhibitor 8.6%, NS1 inh -1.0% and SARS PLP yeast 0.2%.
Cc1ccc(S(=O)(=O)N2CCN(C(=O)COC(=O)COc3cccc(C(F)(F)F)c3)CC2)c(C)c1 was read as AMA1-RON2 inh 1.3%, HCV inhibitor 31.2% and SARS PLP yeast -0.8%.
For CCOC(=O)C1=C(C)N=c2sc(=C(C)C)c(=O)n2C1c1ccc(N(C)C)cc1 (configuration not stated) the results were AMA1-RON2 inh -7.7% and HCV inhibitor inconclusive.
Screening CN(C)CCn1c2c(c(SCC(=O)N3CCc4ccccc43)nc1=O)CCCC2 returned AMA1-RON2 inh -10.4%, Pf growth 96h inconclusive, Pf growth 48h -17.9%, HCV inhibitor 12.6µM* and SARS PLP yeast -0.6%.
For CS(=O)(=O)NCc1nnc(SCc2ccc(C(F)(F)F)cc2)o1 the results were AMA1-RON2 inh 9.4%, Pf growth 96h 30.5%, Pf growth 48h -14.8%, HCV inhibitor 34.7%, NS1 inh -2.1% and SARS PLP yeast 0.1%.
COc1ccc(NC(=O)COC(=O)Cn2cnc3ccccc32)cc1 was read as AMA1-RON2 inh -4.7%, HCV inhibitor 31.1% and SARS PLP yeast -5.8%.
For O=[N+]([O-])c1ccc(/C=N/Nc2ncc(Br)cn2)cc1 the results were AMA1-RON2 inh 1.5%, Pf growth 96h inconclusive, Pf growth 48h 16.2%, HCV inhibitor 19.4%, NS1 inh -2.2% and SARS PLP yeast 1.9%.
Screening COC(=O)c1cn(NC(=O)c2cc(OC)c(OC)c(OC)c2)c(=O)c2ccccc12 returned AMA1-RON2 inh 16.8%, Pf growth 96h 3.29µM*, Pf growth 48h 3.7%, HCV inhibitor -12.8%, NS1 inh -6.0% and SARS PLP yeast -1.5%.
Screening O=C(c1ccc([N+](=O)[O-])cc1)N1CCC(n2nnc3cc(F)ccc32)CC1 returned AMA1-RON2 inh -3.9%, Pf growth 96h -16.6%, Pf growth 48h 66.0%, HCV inhibitor 3.0%, NS1 inh 1.1% and SARS PLP yeast -0.5%.
For CCCCOc1ccc(C(=O)NCCc2ccccc2)cc1 the results were AMA1-RON2 inh 2.5%, Pf growth 96h 2.62µM*, Pf growth 48h 27.2%, HCV inhibitor -23.4%, NS1 inh 0.6% and SARS PLP yeast inconclusive.
Screening CC(CNC(=O)CN1C(=O)COc2ccc(S(=O)(=O)N3CCCCC3)cc21)c1ccccc1 (configuration not stated) returned AMA1-RON2 inh 0.0%, Pf growth 96h -26.1%, Pf growth 48h -26.5%, HCV inhibitor inconclusive, NS1 inh -7.3% and SARS PLP yeast 0.0%.
For CCOc1ccc(S(=O)(=O)N2CCCC(C(=O)N3CCOCC3)C2)cc1C (configuration not stated) the results were AMA1-RON2 inh 12.5%, Pf growth 96h 26.1%, Pf growth 48h -6.5%, HCV inhibitor -7.1%, NS1 inh -18.5% and SARS PLP yeast 0.8%.
`Cc1cc(OCCn2ccnc2)cc(C)c1Cl` gave AMA1-RON2 inh 2.3%, Pf growth 96h 3.7%, Pf growth 48h inconclusive, HCV inhibitor -4.7%, NS1 inh -6.8% and SARS PLP yeast -5.4%.
Screening CCCCC(C(=O)NC(C)(C)C)N(Cc1ccccc1Cl)C(=O)c1snc(C(N)=O)c1N (configuration not stated) returned AMA1-RON2 inh -12.2%, Pf growth 96h 86.3%, Pf growth 48h 10.4µM*, HCV inhibitor -18.8%, NS1 inh 2.5% and SARS PLP yeast -2.0%.
For CCOC(=O)N1CCC(N2C(=O)c3ccc(C(=O)NCc4ccco4)cc3C2=O)CC1 the results were AMA1-RON2 inh -0.1%, Pf growth 96h 11.7µM*, Pf growth 48h 13.4%, HCV inhibitor 4.3%, NS1 inh -26.1% and SARS PLP yeast 0.7%.
